# Tested on: PXR homodimer (NR concentration 270 nM)
# Assay: PBM binding z-score (relative to random genomic background probes); higher = stronger binding; sequences stand for … in GC…GCGATTGACAGCGTAGAATGAAGG
# Procedure, shortened: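 Antibodies against each partner of ligand-free nuclear receptor dimers (one per run) detected binding on custom Agilent 4×180K protein-binding microarrays after 1 h incubation. The double-stranded probes had 34-nt variable regions carrying direct-repeat seeds, single-nucleotide variants, half-site ablations and random human genomic background sequences. Binding z-scores, from regression-normalized fluorescence, use the random background probes as reference.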
row,Sequence,PBM binding z-score
1,CCTACTGGGTCATCAGGTCATTGATATCAACGTT,0.934
2,TAGACTAGGTCATGGGCCAGTATACCACGCGAAC,0.462
3,TCTTGTAAATCAAGCAGGTTAAGAAAGCCTGAGT,0.119
4,TCATATAGCTAATACAGGTGAAAGTCGGCATCTA,-0.0901
5,GTAGACAGGTGAAACGCAGGTAACTCAGGGTGGC,-0.535
6,CAGCCTAGGTCAGGGCCAGTATCGGAGGAACGTT,-1.08
7,ATCTCTAGGTAAGACTCTGTTCAGTGAAGAACGC,0.53
8,TCGAGTAGGTTAGGTGCATTCAGAATGGCGTCGA,0.333
9,TCATCTAGGTAAATGCTAGGTGAAAGTCCGATCT,-0.263
10,CCGAGTAGGTTATGCGGCATTCAGGCAACGGTGA,0.0083
11,TCTTGTAGATCAACAGGATGTTAAGAAAGATCGA,-0.381
12,TCGAGTAGGTCAGTCGGGGCATTCAGCCAACATA,0.855
13,CCTACTGGGCCAAAAAGGTTATTGATGCCGATAA,0.529
14,CGTCCAAGGTCACAGGTCAGTGAAGAGATGACGG,0.786
15,TCATATAGGTAGAAGGTGAAAGTCGGTGTGGTAA,0.482
16,ATCGAAAGGTCGAGGTAAGTATAGAGAAAGGGAA,0.464
17,CGTCCAAGGTCAGCAGGTCAGTGAGAGCGACGTG,0.915
18,TCATATAGGGAAAAGGTGAAAGTCGGTGTGGTAA,0.873
19,ACTATTAGTTGACTTAGGGCAACCAATACGACGC,0.557
20,ACTAGCAGGCCAAGCGTCACTCAAGATTAGTCCG,-0.421

row,Sequence,PBM binding z-score
1,AATACAGGGTCATCGTAGGCCTGAGTACGCACAG,0.334
2,ACTATTAGTTGACTTATGGCAACCGATACGACGC,0.358
3,TTACCAAGGTGAGCTGAGGTCGTTGGTCCAACTC,0.529
4,CCTACTGGGCCATTCAGAGTTCATTGATCATATG,8.94
5,TCTTGTAGATCAACAGGAGGTTAAGAAAGATCGA,-0.259
6,AGAATGAGGTTATACGTAGAGCAGGGAAGAAAGT,0.781
7,ACTAGTTGGTCAGCTGAGTTCACACACAATTCGG,6.87
8,CAGCCTAGGTCAGGCCCAGTATAGGAGGAACGTT,-0.609
9,CGTCCAAGGTCATAGGAGGTCAGTGCAGACAGAT,4.62
10,GTACCAAGGTCAATAGGTCGTTGATGAGTAGGCG,0.916
11,ATCTCTAGTTAAGACTCAGTTCAGTGAAGAACGC,2.02
12,CCTAGCAGGCCAATCTGGGTAACTCAAGGCTTGA,-0.707
13,GCTAGTTGGTCAGTAAAAGGCCACACACCGGTCG,-0.108
14,CCTAGTTGGTCAGGAGGTCACACACCGGATATGA,1.41
15,CCTCGGAGGACAACTGGAGGTCAGAGCTGCCAGA,0.545
16,ATATGTAGGTTAGCTGGGATCATTCAGACTAGGC,0.543
17,AGTCAAAGTGCAGGACGAGGTAACGTAAAGCACG,-0.256
18,GCAGACAGGTGAAACGCAGGTAGCTCAGGGTGGC,-0.785
19,AGCGAAAGGTCGACGAGGTGAGTATACACCGTTT,0.276
20,TACCCTAGGTCAGATCGGGCCAGTATACGCTATA,-0.0848

# From the supplement of paper PMC6555819
